A selection: hits, their analogues and other compounds. The true share with any hit is near 1.4%.
EPAC1 ag = activates human EPAC1 exchange factor; O95398; EPAC1 agonist qHTS, biochemical assay; response scale: 100% = response to 6.5 mM cAMP; Potency, µM (series often up to 154 µM), for the others: top-dose activation, most hits filed as activators; actives 0.073% (n = 360,000); further: potency means the concentration at half of the fitted maximal effect; nearly all actives have a fitted effect of over 60% in size
Target sequence (O95398 whole entry, looked up): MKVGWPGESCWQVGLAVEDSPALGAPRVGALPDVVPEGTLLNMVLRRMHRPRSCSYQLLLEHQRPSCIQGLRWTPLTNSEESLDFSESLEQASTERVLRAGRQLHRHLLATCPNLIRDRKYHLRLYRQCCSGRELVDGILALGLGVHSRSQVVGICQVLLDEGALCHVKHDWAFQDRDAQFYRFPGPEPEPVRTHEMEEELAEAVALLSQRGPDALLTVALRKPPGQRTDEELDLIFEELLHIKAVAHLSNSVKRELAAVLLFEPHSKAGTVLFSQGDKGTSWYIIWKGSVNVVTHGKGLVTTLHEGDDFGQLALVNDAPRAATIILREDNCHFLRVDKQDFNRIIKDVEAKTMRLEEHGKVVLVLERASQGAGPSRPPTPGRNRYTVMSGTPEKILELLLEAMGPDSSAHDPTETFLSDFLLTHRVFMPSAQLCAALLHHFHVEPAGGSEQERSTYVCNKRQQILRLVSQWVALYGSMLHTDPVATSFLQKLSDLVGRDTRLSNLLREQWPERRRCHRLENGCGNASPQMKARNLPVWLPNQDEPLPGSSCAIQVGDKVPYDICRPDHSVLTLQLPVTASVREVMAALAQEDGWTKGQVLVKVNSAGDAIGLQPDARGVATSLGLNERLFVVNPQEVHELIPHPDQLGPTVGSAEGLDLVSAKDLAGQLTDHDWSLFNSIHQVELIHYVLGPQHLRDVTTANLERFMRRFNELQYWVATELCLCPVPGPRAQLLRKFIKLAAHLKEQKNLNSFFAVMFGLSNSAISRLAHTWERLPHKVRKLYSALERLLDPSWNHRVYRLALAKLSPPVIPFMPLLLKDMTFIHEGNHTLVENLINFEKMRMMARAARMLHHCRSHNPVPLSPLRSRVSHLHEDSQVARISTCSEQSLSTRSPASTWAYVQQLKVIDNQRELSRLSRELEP
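Normalized to 6.5 mM cAMP, activity reflects EPAC1-catalysed release of BODIPY-GDP from Rap1B, followed kinetically over 30 min at 480 nm excitation, 540 nm emission. Reaction contained 100 nM EPAC1, 250 nM Rap1B-BODIPY-GDP, 50 uM GDP.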
EPAC2 antagonist = antagonists of human EPAC2; Q8WZA2; EPAC2 GEF exchange of Rap1B-BODIPY-GDP, fluorescence; Potency, µM (doses to about 114 µM), without a hit: at the top dose activity, negative = inhibition, most hits filed as inhibitors; actives 0.18% (n = 360,000); further: potency means the concentration at half of the fitted maximal effect; on the % scale 0 is the no-effect control and ±100 the full control effect; nearly all actives have a fitted effect of over 45% in size
KCNH2 3.1 block = inhibitors of human KCNH2 3.1 potassium channel isoform | AID 720553 | U2OS KCNH2 3.1, thallium flux FluxOr; hits give low values | actives 0.95% (n = 340,000) | activity change, % (tested at about 1.8 µM);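 active means maximum activity change below -70%; inconclusive means maximum activity change from -70% to -50%; inactive means maximum activity change above -50%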;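 further: thallium influx rate constant from kinetic fluorescence after stimulation buffer; on the % scale 0 is the no-effect control and ±100 the full control effect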
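Kinetic fluorescence (2 min after stimulation buffer) measures Tl+ influx through KCNH2 3.1 expressed by viral transduction in U2OS cells; the rate constant is normalized against DMSO controls serving as positive and negative references.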
EPAC1 antagonist = antagonists of human EPAC1 | O95398 | EPAC1 GEF assay, Rap1b-BODIPY-GDP exchange fluorescence | Potency, µM (series often up to 115 µM), inactives show top-dose activity change, negative = inhibition, most hits filed as inhibitors | actives 0.14% (n = 360,000);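 further: potency means the concentration at half of the fitted maximal effect; plate controls were vehicle for no effect and positive control for full effect; nearly all actives have a fitted effect of over 50% in size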
EPAC2 agonist = agonists of human EPAC2 (RAPGEF4) | actives 0.079% (n = 360,000) | Potency, µM (series often up to 154 µM), for the others: at the top dose activation, most hits filed as activators | EPAC2 activation, biochemical qHTS; response scale: 100% = 6.5 mM cAMP response | Q8WZA2; further: potency means the concentration at half of the fitted maximal effect; nearly all actives have a fitted effect of over 50% in size
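Setup: EPAC2 100 nM, labeled Rap1B complex 250 nM, free GDP 50 uM. Compound titrations pinned in, brief spin, 5 min room temperature incubation. Kinetic fluorescence read over 30 min, normalized to 6.5 mM cAMP.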
KCNH2 WT inh = inhibitors of human wildtype KCNH2 potassium channel; U2OS, BacMam KCNH2, thallium flux FluxOr; hits give low values; AID 720551; actives 0.37% (n = 340,000); activity change, % at 1.84 µM;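 active means maximum activity change below -70%; inconclusive means maximum activity change between -70% and -50%; inactive means maximum activity change above -50%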; further: on the % scale 0 is the no-effect control and ±100 the full control effect
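U2OS cells transduced with wild-type KCNH2 virus are loaded with FluxOr dye for 45 min, and thallium flux is measured in kinetic reads before and after stimulation buffer. Rate constants are normalized to DMSO controls.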
* hit, by the source's call; [ ] = remark or other dose. Unless noted, the call rests on the fitted dose curve; in most records, active means well fitted curve in the direction sought with a large enough effect; inconclusive means small, poorly fitted or top-dose-only effect, or another doubt; inactive means no such curve, though single readings can be large; an effect the other way counts as inactive or inconclusive.

How did Cc1ccc(N(CC(O)CN2CCCCC2)S(=O)(=O)c2ccc(C)cc2)cc1 (stereo not given) do in these assays?
EPAC1 ag: 3%; EPAC2 antagonist: 0%; KCNH2 3.1 block: -99*; EPAC1 antagonist: -5%; EPAC2 agonist: 7%; KCNH2 WT inh: -7

Results for CC1(Cc2ccc(C(F)(F)F)o2)C(=O)Nc2cc(-c3ccc(F)cc3F)ccc21 (stereo not given) ?
EPAC1 ag: -15%; EPAC2 antagonist: inconclusive; EPAC1 antagonist: -17%; EPAC2 agonist: -3%

Results for Cc1ccc(C)c(OCCC(=O)N2CCN(S(=O)(=O)c3ccc([N+](=O)[O-])cc3)CC2)c1 ?
EPAC1 ag: -7%; EPAC2 antagonist: -10%; KCNH2 3.1 block: -139*; EPAC1 antagonist: -8%; EPAC2 agonist: -2%; KCNH2 WT inh: 16

How did O=C(NN1C(=O)C2C3C=CC(C3)C2C1=O)c1cccc(Cl)c1 (stereo not given) do in these assays?
EPAC1 ag: 0%; EPAC2 antagonist: -1%; KCNH2 3.1 block: -15; EPAC1 antagonist: -1%; EPAC2 agonist: 0%; KCNH2 WT inh: -78*

How did c1ccc(-c2cnn3c(-c4ccccc4)c(-c4ccccc4)nc3n2)cc1 do in these assays?
EPAC1 ag: 13µM*; EPAC2 antagonist: inactive; KCNH2 3.1 block: -89*; EPAC1 antagonist: 65%; EPAC2 agonist: 89µM*; KCNH2 WT inh: -135*

What do the screens show for `CCCNC(=O)C(Cc1ccccc1F)NC(=O)c1ccc(C#N)cc1` (stereo not given)?
EPAC1 ag: 0%; EPAC2 antagonist: 9%; KCNH2 3.1 block: -99*; EPAC1 antagonist: 17%; EPAC2 agonist: -11%; KCNH2 WT inh: 7

How did Cc1ccc(Cl)c2sc(N3CCN(C(=O)c4ccco4)CC3)nc12 do in these assays?
EPAC1 ag: 100µM*; EPAC2 antagonist: -2%; KCNH2 3.1 block: 9; EPAC1 antagonist: -8%; EPAC2 agonist: 0%; KCNH2 WT inh: -4

How did CN1CCS/C1=C\C=C1/SC(=S)N(CC(=O)O)C1=O do in these assays?
EPAC1 ag: 22µM*; EPAC2 antagonist: 4%; KCNH2 3.1 block: 4; EPAC1 antagonist: -29%; EPAC2 agonist: inconclusive; KCNH2 WT inh: inactive

Results for O=c1cc(CSc2nnnn2-c2ccccc2)nc2sccn12 ?
EPAC1 ag: 2%; EPAC2 antagonist: -9%; KCNH2 3.1 block: -72*; EPAC1 antagonist: 2%; EPAC2 agonist: -3%; KCNH2 WT inh: -6

How did CSCC[C@@H](CO)NC(=O)[C@H]1O[C@@H](n2ccc(N)nc2=O)[C@H](O)[C@@H]1O do in these assays?
EPAC1 ag: 3%; EPAC2 antagonist: 8%; EPAC1 antagonist: 5%; EPAC2 agonist: 3%

What do the screens show for `CN(CC(=O)NCc1ccccc1F)S(=O)(=O)c1ccc(Cl)cc1`?
EPAC1 ag: -1%; EPAC2 antagonist: -10%; KCNH2 3.1 block: 18; EPAC1 antagonist: -16%; EPAC2 agonist: 5%; KCNH2 WT inh: 0

What do the screens show for `O=C(NCc1ccccc1)c1onc(CSc2ccc(F)cc2)c1C(=O)NCCCN1CCOCC1`?
EPAC1 ag: 7%; EPAC2 antagonist: -17%; KCNH2 3.1 block: -81*; EPAC1 antagonist: -11%; EPAC2 agonist: -4%; KCNH2 WT inh: inconclusive

Results for O=C(CSc1nnc(-c2ccccc2Cl)o1)Nc1ccccn1 ?
EPAC1 ag: 2%; EPAC2 antagonist: 6%; KCNH2 3.1 block: -9; EPAC1 antagonist: 6%; EPAC2 agonist: 3%; KCNH2 WT inh: -16

How did COc1ccc(Br)cc1C(=O)Nc1ccccc1N1CCN(C(=O)c2ccccc2)CC1 do in these assays?
EPAC1 ag: 9%; EPAC2 antagonist: -19%; KCNH2 3.1 block: 17; EPAC1 antagonist: inconclusive; EPAC2 agonist: 7%; KCNH2 WT inh: -85*

Results for CN(C)c1ccc(/C=C/C(=O)c2ccccc2O)cc1 ?
EPAC1 ag: 14%; EPAC2 antagonist: 4%; KCNH2 3.1 block: 8; EPAC1 antagonist: 7%; EPAC2 agonist: 15%; KCNH2 WT inh: 2

How did NC(=O)c1ccc(NC(=O)CSc2nnc(C3CCCCC3)n2N)cc1 do in these assays?
EPAC1 ag: 20%; EPAC2 antagonist: -1%; KCNH2 3.1 block: -138*; EPAC1 antagonist: -6%; EPAC2 agonist: 5%; KCNH2 WT inh: 7

How did COc1cccc(/C=N/NC(=O)c2nc(-c3ccccc3)cc(-c3ccccc3)n2)c1 do in these assays?
EPAC1 ag: 11%; EPAC2 antagonist: -6%; KCNH2 3.1 block: -78*; EPAC1 antagonist: 5%; EPAC2 agonist: 4%; KCNH2 WT inh: -11

How did O=C(NCc1ccc(F)cc1F)Nc1cnccc1C(F)(F)F do in these assays?
EPAC1 ag: -11%; EPAC2 antagonist: 2%; KCNH2 3.1 block: 0; EPAC1 antagonist: 15%; EPAC2 agonist: -1%; KCNH2 WT inh: -3

Results for COc1ccc(-c2cc(C(F)(F)F)nc(SCC(=O)NCc3ccco3)n2)cc1OC ?
EPAC1 ag: -3%; EPAC2 antagonist: 2%; KCNH2 3.1 block: 9; EPAC1 antagonist: 0%; EPAC2 agonist: -83%[15.6 µM]; KCNH2 WT inh: -9

Results for CN1/C(=C/C=C(C#N)C#N)C(C)(C)c2ccccc21 ?
EPAC1 ag: 9%; EPAC2 antagonist: 228%; KCNH2 3.1 block: 21; EPAC1 antagonist: -1%; EPAC2 agonist: 112µM*; KCNH2 WT inh: 2

How did O=C(Nc1ccccc1C(=O)Nc1nnc(C(F)(F)F)s1)c1ccccc1Cl do in these assays?
EPAC1 ag: -6%; EPAC2 antagonist: -24%; KCNH2 3.1 block: 0; EPAC1 antagonist: inconclusive; EPAC2 agonist: 20%; KCNH2 WT inh: 8

How did O=C(c1ccc(NS(=O)(=O)c2ccc3[nH]c(=O)[nH]c3c2)cc1)N1CCN(c2ccccc2O)CC1 do in these assays?
EPAC1 ag: 11%; EPAC2 antagonist: 0%; KCNH2 3.1 block: -80*; EPAC1 antagonist: -9%; EPAC2 agonist: 6%; KCNH2 WT inh: -2

Results for COc1ccccc1/C=C/CN1CCCC(CO)(Cc2cccc(Cl)c2)C1 (stereo not given) ?
EPAC1 ag: 3%; EPAC2 antagonist: -5%; KCNH2 3.1 block: -42; EPAC1 antagonist: -26%; EPAC2 agonist: 18%; KCNH2 WT inh: 0

How did CC(CCN1C(Nc2ccccc2)=NC[C@@H]1Cc1ccccc1)c1ccccc1 (stereo not given in full) do in these assays?
EPAC1 ag: -9%; EPAC2 antagonist: 2%; KCNH2 3.1 block: -82*; EPAC1 antagonist: -12%; EPAC2 agonist: -2%; KCNH2 WT inh: -2

Results for Cc1ccccc1CCN1CCCC(CN(C)C(=O)C(=O)c2ccco2)C1 (stereo not given) ?
EPAC1 ag: -2%; EPAC2 antagonist: -2%; KCNH2 3.1 block: -90*; EPAC1 antagonist: -3%; EPAC2 agonist: -1%; KCNH2 WT inh: -2

Screening data: PubChem BioAssay, National Center for Advancing Translational Sciences (NCATS)
